Compounds without any hit were thinned out: in the full panel of roughly 79,000, 15% have a hit. Unmarked numbers belong to inactive results. Activity calls are given as the source filed them. No stated cut-off is given here; in the data, active means growth inhibition above about 70%; inactive means the rest.
Assay: NCI Yeast Anticancer Drug Screen. Data for the mec2-1 strain (AID 157)
Conditions: S. cerevisiae mec2-1 strain, at 50.0 µM, active compounds read high
How it was run: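 Growth inhibition is read against vehicle-treated controls after compound exposure of the mec2-1 yeast strain, which is defective in DNA damage repair or cell cycle control.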
`Cc1ccccc1Sc1ccccc1[N+](=O)[O-]` showed a growth inhibition of 12.8%. Molecule `Nc1nc(-c2ccc3c(c2)Sc2ccccc2O3)cs1` has a growth inhibition of 65.3%. In the case of `CC(C)(C)C1CCC2c3c([nH]c4ccccc34)C3C(=O)N(c4ccc(C(=O)O)cc4)C(=O)C3C2C1` (stereo not given), the growth inhibition is reported as 99.2% (active). In the case of `CCC[CH2][Sn]([CH2]CCC)([O]N(C)C(=O)c1ccc(Br)cc1)[O]N(C)C(=O)c1ccc(Br)cc1`, the growth inhibition is reported as 90.2% (active). In the case of `COC(=O)c1ccc([N+](=O)[O-])o1`, the growth inhibition is reported as 46.4%. In the case of `O=C(OC1=C(Br)C(=O)c2ccccc2C1=O)c1ccccc1`, the growth inhibition is reported as 60.2%. `O=C(O)C/C(=C\c1ccco1)C(=O)O` showed a growth inhibition of -11.5%. In the case of `N#C/C(=C/c1ccc([N+](=O)[O-])o1)c1ccccc1`, the growth inhibition is reported as -20.1%. With `CCN(CC)CCOc1ccc(C=C2c3ccccc3-c3ccccc32)cc1` the growth inhibition was 99.2% (active). With `Nc1ncnc(N2CCOCC2)c1N` the growth inhibition was 29.6%. `Cc1cc(Cl)ccc1N1C(=O)C(=O)C(c2nc3ccccc3o2)C(=O)C1=O` gave a growth inhibition of 64.7%. For `Cc1nc2c(Cl)nc(Cl)nc2s1`, the growth inhibition was 98.5% (active). In the case of `CC1=NOC(=O)/C1=C/c1ccc(Cl)c(Cl)c1`, the growth inhibition is reported as 36.7%. In the case of `CN(CCC(=O)/C(=C\c1ccc(Cl)cc1)c1ccccc1)Cc1ccccc1`, the growth inhibition is reported as 99% (active). For `C(=N\N=C\c1ccc2c(c1)OCO2)/c1ccc2c(c1)OCO2`, the growth inhibition was -4.3%. For `Clc1ccc(CSc2ncnc3c2ncn3C2CCCCO2)cc1` (stereo not given), the growth inhibition was 97.5% (active). In the case of `CC(=O)OC/C=C/CCCOC(C)=O`, the growth inhibition is reported as 64.3%. `CCCCCCCCCCOC(=O)c1cccnc1` gave a growth inhibition of 39.3%. `Cc1ccc2c(c1)C1(SCC(=O)N1c1ccc(Cl)cc1)C(=O)N2` (stereo not given) gave a growth inhibition of 16.4%. In the case of `Oc1ccc(C2CCc3ccccc32)cc1` (stereo not given), the growth inhibition is reported as 99.8% (active). With `[O-][N+]1=C2CCC/C(=N/O)C2(O)C2CCCCC21N1CCOCC1` (stereo not given) the growth inhibition was -39.8%. With `CCCCN(c1ccccc1)c1ncnc2c1ncn2C` the growth inhibition was 79.8% (active). In the case of `Cc1cc(C)nc(/C=C/c2ccccc2)c1`, the growth inhibition is reported as 96.6% (active). `CCCCN(C)N=Nc1c(C(N)=O)n[nH]c1C(C)C` showed a growth inhibition of 24.4%. In the case of `O=C1C(Cl)=C(Cl)C(=O)C2=C1CC(Cl)C(Cl)C2` (stereo not given), the growth inhibition is reported as 99.3% (active). With `O=C1Oc2ccccc2C(=O)/C1=C/N1C(=O)/C(=C/c2ccc3c(c2)OCO3)SC1=S` the growth inhibition was 47.8%. In the case of `O=C(/C=C/c1ccc(O)cc1)c1cc(Cl)ccc1O`, the growth inhibition is reported as 95.7% (active). For `CCCC(C(=O)OCCNC1CCCCC1)c1ccccc1` (stereo not given), the growth inhibition was 11.9%. For `c1ccc2cc3c(cc2c1)Nc1c2ccccc2nc2cccc-3c12`, the growth inhibition was 70.5% (active). `CCCC1CCCC1(CC(=O)c1ccccc1)C(=O)O` (stereo not given) showed a growth inhibition of 64.8%. Molecule `COc1ccc(CCN2C(=O)C(=O)N(C3CCCCC3)C2=O)cc1OC` has a growth inhibition of 11.9%. `COC(C(=O)O)c1ccccc1` (stereo not given) gave a growth inhibition of 8.9%. `CCCCCCCCC(=O)NCCCNCCCNC(=O)CCCCCCCC` showed a growth inhibition of 50.2%. For `C[Si](C)(CCC(=O)O)O[Si](C)(C)CCC(=O)O`, the growth inhibition was 99.7% (active). With `Cc1c2cc[n+](C)cc2c(C)c2c1[nH]c1ccc(Cl)cc12` the growth inhibition was 92.4% (active). Molecule `O=[N+]([O-])c1ccc(C2=Nn3c(nnc3-c3ccc(Cl)cc3)SC2)o1` has a growth inhibition of 37.7%. Molecule `CCCCCCCCCCN(CCCCCCCCCC)CC(O)c1cc(-c2ccccc2)nc2ccccc12` (stereo not given) has a growth inhibition of 21.9%. With `O=C(c1ccccc1)C(c1ccccc1)C1(O)C(=O)Nc2c(Cl)cc(Cl)cc21` (stereo not given) the growth inhibition was 93.3% (active). With `COC(=S)S` the growth inhibition was 18.7%. In the case of `CC/C(=C(\CC)c1ccc(O)c(CN(CC)CC)c1)c1ccc(OC)cc1`, the growth inhibition is reported as 99.7% (active).

Reference: PubChem BioAssay (NCI)
